“And” between values parts separate entries of the source, which are not always exact repeats. Equal entries are not always repeated. Structures can show the parent of a compound that is named as a salt. ± gives the standard deviation of the averaged measurements.

The subject of the assay is LASCPC-01. Put plainly: cell viability relative to DMSO control (fraction); higher = less growth inhibition (more viable cells). Conditions: 2 µM; 72 h. As to the method:
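High-throughput single-dose screen in the LASCPC-01 NEPC cell line in 384-well plates. Cells were treated with each compound at 2 µM for 72 h, and viability was read by CellTiter-Glo luminescence. Values are normalised to the DMSO control (compound/DMSO) from three replicates; only the 5-HT-related subset of the 7315-compound library is given.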
Turning to `COC(=O)[C@H]1[C@H]2C[C@@H]3c4[nH]c5cc(OC)ccc5c4CCN3C[C@H]2C[C@@H](OC(=O)c2cc(OC)c(OC)c(OC)c2)[C@@H]1OC` [Reserpine], the cell viability is 0.918.
Next, `O=C(OC1C[C@@H]2CC3C[C@H](C1)N2CC3=O)c1c[nH]c2ccccc12` (stereo not given in full) [Dalasetron Mesylate Hydrate]: 0.985.
Next, `CCOc1cc(N)c(Cl)cc1C(=O)NCC1CN(Cc2ccc(F)cc2)CCO1` (stereo not given) [Mosapride Citrate]: 0.912.
Then `CN(C)C/C=C(/c1ccc(Br)cc1)c1cccnc1` [Zimelidine dihydrochloride], with 1.01; and `Cc1cc2c(cc1Cl)N(C(=O)Nc1cccc3ncccc13)CC2`, with 0.693.
`CN1CC2c3ccccc3Oc3ccc(Cl)cc3C2C1` (stereo not given) [Asenapine] showed a cell viability of 0.974.
On to `CC(C)(C)c1ccc(CN2CCN(C(c3ccccc3)c3ccc(Cl)cc3)CC2)cc1` (stereo not given) [Buclizine HCl], for which the cell viability came out at 0.896.
Next, `CCC(=O)c1c(O)cc(O)cc1O` [Flopropione]: 0.95.
In the case of `Cc1[nH]cnc1CN1CCc2c(c3ccccc3n2C)C1=O` [Alosetron hydrochloride], the cell viability was found to be 1.11.
For `O=C1NCCN1CCN1CCC(c2cn(-c3ccc(F)cc3)c3ccc(Cl)cc23)CC1` [Sertindole], the cell viability came out at 0.499.
Consider `COc1ccc2cccc(CCNC(C)=O)c2c1` [Agomelatine], for which the cell viability was found to be 1.07.
`CC(=O)c1ccc2c(c1)N(CCCN1CCC(CCO)CC1)c1ccccc1S2` [Piperacetazine] returned a cell viability of 0.764.
Then `CNc1nn2c(C)c(N(C)C)c(C)nc2c1S(=O)(=O)c1ccccc1`, with 0.978; and `C=C1C(=O)O[C@H]2[C@H]1CC/C(C)=C/CC[C@@]1(C)O[C@@H]21` [Parthenolide], with 0.323.
Next, `CN1CCC[C@@H]1Cc1c[nH]c2ccc(CCS(=O)(=O)c3ccccc3)cc12` [Eletriptan hydrobromide]: 1.21.
Next, `CN1CCC(=C2c3ccccc3C=Cc3ccccc32)CC1` [Cyproheptadine hydrochloride]: 1.14; `O=C(CCCCCN1CCN(c2ccccc2-c2ccccc2)CC1)NC1CCCc2ccccc21` (stereo not given) [LP 12 hydrochloride hydrate]: 0.972; `CNS(=O)(=O)CCc1ccc2[nH]cc(C3CCN(C)CC3)c2c1` [Naratriptan hydrochloride]: 1.02.
Compound `CN[C@H]1CC[C@@H](c2ccc(Cl)c(Cl)c2)c2ccccc21` [Sertraline HCl] showed a cell viability of 0.833.
Consider `N[C@@H](Cc1c[nH]c2ccccc12)C(=O)O` [L-Tryptophan], for which the cell viability was 0.904.
`CN(C)CCc1c[nH]c2ccc(CS(=O)(=O)N3CCCC3)cc12` [Almotriptan Malate] yielded a cell viability of 0.818.
In turn, `CC(CN(C)C)CN1c2ccccc2CCc2ccccc21` (stereo not given) [Trimipramine maleate] showed a cell viability of 1.01.
Next, `Cc1nc2ccccn2c(=O)c1CCN1CCC(C(=O)c2ccc(F)cc2)CC1` [Pirenperone]: 0.645; `Cc1cnc(CNCC2(F)CCN(C(=O)c3ccc(F)c(Cl)c3)CC2)nc1`: 0.989; `CN1CCc2c(c3ccccc3n2Cc2ccccc2)C1` [Mebhydrolin napadisylate]: 1.03.
Next, `CNS(=O)(=O)CCc1ccc2[nH]cc(C3CCN(C)CC3)c2c1` [Naratriptan]: 1.03; `CNCCC(Oc1ccc(C(F)(F)F)cc1)c1ccccc1` (stereo not given) [Fluoxetine hydrochloride]: 0.686.
`Cc1cc(-c2ccccc2)nnc1NCCN1CCOCC1` [Minaprine dihydrochloride]: the cell viability amounted to 1.
`Cc1nccn1CC1CCc2c(c3ccccc3n2C)C1=O` (stereo not given) [Ondansetron hydrochloride] yielded a cell viability of 1.12.
For `Cn1cc(C(=O)[C@@H]2CCc3[nH]cnc3C2)c2ccccc21` [Ramosetron], the cell viability turned out to be 1.08.
Next, `CNCCC(Oc1ccc(C(F)(F)F)cc1)c1ccccc1` (stereo not given) [Fluoxetine HCl]: 1.02.
`Cn1ccc2cc(NC(=O)Nc3cccnc3)ccc21`: the cell viability is 1.03.
The compound `Cc1ncc(CO)c(CO)c1O` [Metadoxine] came in with a cell viability of 1.13.
Next, `CC(C)c1cc(-c2ccc(F)c3ccccc23)nc(N)n1`: 1.05 and 0.845 and 0.897; `CN1CCC(c2c[nH]c3ccc(NC(=O)c4ccc(F)cc4)cc23)CC1`: 0.954.
The compound `CN(C)CCCN1c2ccccc2CCc2ccc(Cl)cc21` [Clomipramine hydrochloride] returned a cell viability of 0.987.
Next, `Fc1ccc([C@@H]2CCNC[C@H]2COc2ccc3c(c2)OCO3)cc1` [Paroxetine HCl]: 1.02; `CN(C)CCC=C1c2ccccc2C=Cc2ccccc21` [Cyclobenzaprine hydrochloride]: 0.947; `NCCc1c[nH]cn1` [Histamine]: 1.07.
Consider `CNCCC(Oc1ccc(C(F)(F)F)cc1)c1ccccc1` (stereo not given) [Fluoxetine], for which the cell viability was 0.892 ± 0.41.

The values are drawn from the supplement of paper PMC10042075.
